Compound activity (PubChem)
DT40 TDP1 no CPT = qHTS for Inhibitors of human tyrosyl-DNA phosphodiesterase 1 (TDP1): qHTS in cells in absence of CPT; DT40 Tdp1-/- hTDP1 cells, no CPT, ATP luminescence, 48 h; 420,000 compounds, 15% hits; Potency, µM (highest dose often 46.2 µM), inactives show at the highest dose activity change, negative = growth inhibition, hits mostly inhibitors; AID 686978, 2013; further: potency means the concentration at half of the fitted maximal effect; nearly all actives have a fitted effect of over 55% in size
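Luminescent ATP content (CellTiter-Glo) served as the growth readout. Knockout chicken DT40 cells expressing human TDP1 were exposed to compounds without camptothecin for a minimum 48 hr at 37 °C.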
HT1080NT lethal = qHTS for induction of synthetic lethality in tumor cells producing 2HG: qHTS for the HT-1080-NT fibrosarcoma cell line | Potency, µM (series often up to 46.1 µM), inactives show at the highest dose activity, negative = less viability, most hits filed as cytotoxic | 360,000 compounds, 1.6% hits | HT-1080-NT fibrosarcoma viability, CellTiter-Glo ATP luminescence, 48 h;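 further: NT is the 2HG producing partner of a matched IDH1 knockdown line; potency means the concentration at half of the fitted maximal effect; 0% = DMSO-treated cells and -100% = media-only wells without cells; nearly all actives have a fitted effect of over 55% in size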
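Viability by CellTiter-Glo luminescence after 48 h compound exposure at 37C of HT-1080-NT cells (750/well, RPMI, 5% FBS). % activity scaled between DMSO wells and medium-only wells, then curve-fitted and categorized by curve class.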
TDP1 cell CPT = qHTS for Inhibitors of human tyrosyl-DNA phosphodiesterase 1 (TDP1): qHTS in cells in presence of CPT; chicken DT40 Tdp1-/-;hTDP1 cells + 20 nM CPT, ATP luminescence, 48 h; Potency, µM (highest dose often 46.2 µM), for the others: at the highest dose activity change, negative = growth inhibition, most hits filed as inhibitors; 420,000 compounds, 12% hits; further: potency means the concentration at half of the fitted maximal effect; nearly all actives have a fitted effect of over 55% in size
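Cell growth measured by CellTiter-Glo luminescence after a minimum 48 h, 37 C compound exposure with 20 nM CPT in Tdp1-knockout DT40 cells stably expressing hTDP1, seeded 400/well; qHTS titration format.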
HT1080 IDH1KD tx = qHTS for induction of synthetic lethality in tumor cells producing 2HG: qHTS for the HT-1080-IDH1KD cell line; HT-1080 IDH1 knockdown viability, ATP luminescence, 48 h; Potency, µM (top dose mostly 46.1 µM), for inactives: top-dose activity, negative = toxicity, hits mostly cytotoxic; 360,000 compounds, 2% hits; AID 686971, 2013;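 further: potency means the concentration at half of the fitted maximal effect; 0% = DMSO wells and -100% = cell-free medium wells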
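CellTiter-Glo luminescence after 48 h compound exposure at 37 degrees C of IDH1-knockdown HT-1080 cells in 5% FBS RPMI. %Activity scaled between DMSO wells and cell-free media wells, with curves fitted and assigned curve classes.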
IL1B secr inh = qHTS for Inhibitors of Inflammasome Signaling: IL-1-beta AlphaLISA Primary Screen. activity change, % at 57.5 µM. AID 743279, 2014. 360,000 compounds, 4.7% hits. THP-1 LPS/ATP IL-1B secretion, AlphaLISA, 16 h; stronger effect = lower value; in the data active means activity change below about -50%; inconclusive means mostly about -30% to -49%
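Secreted IL-1B measured by AlphaLISA bead assay after 16 h compound exposure of THP-1 cells; compounds (final up to 57.5 uM) added 1 h before LPS (250 ng/mL) and ATP (1.25 mM) stimulation; lower signal means less secretion.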
ELG1 DNA repair = qHTS screen for small molecules that inhibit ELG1-dependent DNA repair in human embryonic kidney (HEK293T) cells expressing luciferase-tagged ELG1 | HEK293T ELG1-luciferase reporter, luminescence, 16 h; DNA damage induced by 5-fluorouridine | Potency, µM (highest dose often 46.1 µM), without a hit: top-dose activity change, negative = inhibition, usual class: inhibitors | 330,000 compounds, 2.3% hits; further: potency means the concentration at half of the fitted maximal effect; nearly all actives have a fitted effect of over 55% in size
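In this reporter screen, reduction of luminescence relative to DMSO vehicle indicated activity. Compounds and 5-fluorouridine were added together to 2,000 cells per well, incubated for 16 hr at 37 °C, then developed with ONE-Glo.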
ELG1 FLuc counter = qHTS screen for small molecules that inhibit ELG1-dependent DNA repair: Hit Confirmation in Cell-Based Luciferin Assay; Potency, µM (series often up to 46.1 µM), for the others: at the top dose activity change, negative = inhibition, hits mostly inhibitors; shares compounds with ELG1 DNA repair; cell-free firefly luciferase luminescence counter-screen, ViewLux; AID 624247, 2012; 350 compounds, 3% hits; further: potency means the concentration at half of the fitted maximal effect
ELG1-Luc inh = HTS assay for small molecules that inhibit ELG1-dependent DNA repair in human embryonic kidney (HEK293T) cells expressing luciferase-tagged ELG1: Hit Confirmation | 670 compounds, 68% hits | AID 624248, 2012 | HEK293T ELG1-luciferase levels, luminescence; cells co-treated with 5-fluorouridine | shares compounds with ELG1 DNA repair | Potency, µM (highest dose often 46.1 µM), for inactives: at the highest dose activity change, negative = inhibition, hits mostly inhibitors; further: potency means the concentration at half of the fitted maximal effect; nearly all actives have a fitted effect of over 55% in size
ELG1 MMS Luc = MMS-stimulated human ELG1 repair inhibition, confirmed; shares compounds with ELG1 DNA repair; HEK293T luciferase-tagged ELG1 level, MMS stimulated; Potency, µM (doses to about 46.1 µM), for the others: at the highest dose activity change, negative = inhibition, actives largely listed as inhibitors; 670 compounds, 53% hits; AID 624249; further: potency means the concentration at half of the fitted maximal effect; nearly all actives have a fitted effect of over 60% in size
ELG1 5-FU = qHTS screen for small molecules that inhibit ELG1-dependent DNA repair: Hit Confirmation with 5FU Viability. shares compounds with ELG1 DNA repair. cell viability with 5-FU, ELG1-dependent repair. Potency, µM (titrated, usually from 46.1 µM), for the others: at the top dose activity change, negative = viability loss, hits mostly cytotoxic. 670 tested, under 10 active. AID 624250, 2012;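 further: ELG1-luc HEK293T cells cotreated with 5-fluorouridine at 10 µM final; potency means the concentration at half of the fitted maximal effect; viability measured 16 h after compound addition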
ELG1 MMS viab = qHTS screen for small molecules that inhibit ELG1-dependent DNA repair: Hit Confirmation with MMS Viability; Potency, µM (titrated, usually from 46.1 µM), without a hit: top-dose activity change, negative = viability loss, usual class: cytotoxic; Cell viability with MMS, ELG1-dependent DNA repair; shares compounds with ELG1 DNA repair; 670 compounds, 33% hits;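 further: ELG1-luc HEK293T cells co-treated with 10 µM MMS; potency means the concentration at half of the fitted maximal effect; viability read 16 h after compound addition; nearly all actives have a fitted effect of over 60% in size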
ELG1 unstim viab = qHTS screen for small molecules that inhibit ELG1-dependent DNA repair: Hit Confirmation with Unstimulated Viability Assay | shares compounds with ELG1 DNA repair | cell viability counter-screen, unstimulated, luminescence | Potency, µM (doses to about 45.9 µM), for inactives: top-dose activity change, negative = loss of viability, most hits filed as cytotoxic | 900 compounds, 8% hits;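 further: potency means the concentration at half of the fitted maximal effect; compound exposure lasted 16 hours before reading; nearly all actives have a fitted effect of over 55% in size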
FLuc enzyme = qHTS screen for small molecules that inhibit ELG1-dependent DNA repair: Hit Confirmation in Biochemical Luciferin Assay. shares compounds with ELG1 DNA repair. purified firefly luciferase, luminescence counter-screen. Potency, µM (titrated, usually from 57.5 µM), for inactives: at the top dose activity, negative = inhibition, hits mostly inhibitors. 350 compounds, 10% hits. AID 624253, 2012; further: potency means the concentration at half of the fitted maximal effect
An asterisk follows results filed as active; ? = inconclusive; · = no result shown. An excerpt weighted towards active compounds, which were near 19% of everything screened. Unless noted, the call rests on the fitted dose curve; in most records, active means well fitted curve in the direction sought with a large enough effect; inconclusive means small, poorly fitted or top-dose-only effect, or another doubt; inactive means no such curve, though single readings can be large; an effect the other way counts as inactive or inconclusive. Unless noted, on the % scale 0 is the no-effect control and ±100 the full control effect.

SMILES | DT40 TDP1 no CPT | HT1080NT lethal | TDP1 cell CPT | HT1080 IDH1KD tx | IL1B secr inh | ELG1 DNA repair | ELG1-Luc inh | ELG1 MMS Luc | ELG1 5-FU | ELG1 MMS viab | ELG1 unstim viab | others
COc1ccc(S(=O)(=O)N2CCCCC2)cc1NC(=O)CCNC(=O)c1ccco1 | -11% | -3% | -14% | 1% | 7 | 3% | · | · | · | · | ·
CC(=O)Nc1ccc(Nc2c([N+](=O)[O-])c(=O)n(-c3ccccc3)c3ccccc23)cc1 | 1% | -24% | 1% | 5% | -6 | 5% | · | · | · | · | ·
C/C(=N\NC(=O)c1cccc(C)c1)c1cccc(NC(=O)c2ccco2)c1 | -22% | 8% | -24% | 8% | -2 | 9% | · | · | · | · | ·
COc1ccc2cc3c(N)nn(C(=O)c4ccc(F)cc4)c3nc2c1 | 10µM* | 0% | ? | -1% | ? | 4.1µM* | 2.5µM* | 4.4µM* | 8% | 5% | -4%
O=C(CC1(O)C(=O)N(Cc2ccccc2)c2ccccc21)c1ccc2c(c1)OCO2 (stereo not drawn) | ? | 0% | ? | -12% | 13 | -12% | · | · | · | · | ·
COc1cccc(CN(C)C(=O)C(CCSC)NS(=O)(=O)c2ccc3c(c2)OCCO3)c1OC (stereo not drawn) | 13µM* | ? | 16µM* | -16% | -1 | 4.6µM* | 11µM* | 8.9µM* | 9% | ? | ?
COc1ccc2cc3c(N)nn(C(=O)c4ccccc4Cl)c3nc2c1 | ? | ? | 1.6µM* | -9% | -65* | 0.65µM* | 0.79µM* | 4µM* | 7% | -1% | ? | ELG1 FLuc counter=?;FLuc enzyme=-9%
CC(C)Cn1c(N)c(C(=O)COC(=O)CC23CC4CC(CC(C4)C2)C3)c(=O)n(C)c1=O | 7.3µM* | ? | 7.3µM* | ? | ? | 3.7µM* | 2µM* | 1.1µM* | -24% | 1µM* | 16µM*
CCOC(=O)C1=CCN(S(=O)(=O)c2ccc(C)cc2)C1c1cccc2ccccc12 (stereo not drawn) | ? | -16% | ? | -24% | 23 | · | · | · | · | · | ·
C[C@H](CO)N1C[C@H](C)[C@@H](CN(C)C(=O)Nc2ccc(C(F)(F)F)cc2)Oc2c(NC(=O)Nc3ccccc3)cccc2C1=O | ? | ? | ? | -23% | -58* | 0.52µM* | 6.3µM* | -13% | ? | -7% | ? | ELG1 FLuc counter=-11%;FLuc enzyme=?
CCc1ccccc1NC(=O)CSc1nnc(-c2ccc(OC)cc2)s1 | -20% | · | 9% | · | · | · | · | · | · | · | ·
COc1ccc2c(CC(=O)N(C)CC3COc4ccccc4O3)coc2c1 (stereo not drawn) | 2% | -15% | ? | 0% | 6 | ? | · | · | · | · | ·
CCOc1ccc(OCC)c(NC(=O)C2CCN(S(=O)(=O)c3cn(C)cn3)CC2)c1 | -3% | · | 10% | · | · | · | · | · | · | · | ·
C[C@H](CO)N1C[C@H](C)[C@@H](CN(C)C(=O)Nc2ccc(C(F)(F)F)cc2)Oc2c(NC(=O)Nc3ccc4c(c3)OCO4)cccc2C1=O | 18µM* | -23% | ? | -9% | ? | 0.58µM* | 2µM* | -18% | ? | 9% | -12% | ELG1 FLuc counter=6%;FLuc enzyme=?
Cc1cccc(C(=O)OCC(=O)c2c(N)n(CC(C)C)c(=O)n(C)c2=O)c1[N+](=O)[O-] | 18µM* | -9% | ? | -5% | 18 | 4.5µM* | 13µM* | 7.1µM* | 3% | 6.3µM* | ?
